Results published in PubChem BioAssay AID651784 (National Center for Advancing Translational Sciences (NCATS), 2012).
Inconclusive results are not listed. Calls of active or inactive are those of the source. Calls follow the shape of the dose curve; as a rule, active = well fitted inhibition curve with a large enough effect; inconclusive = small, poorly fitted or top-dose-only effect; inactive = no such curve, though single readings can be large or run the other way.

assay: Acumen qHTS Assay for Inhibitors of the mTORC1 Signaling Pathway in MEF (Tsc2-/-, p53-/-) Cells: Hit Validation; conditions: Acumen imaging; activity change, negative = inhibition: at 37.3 µM (top of the series);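 also: phospho-rpS6 Ser235/236 immunofluorescence normalized to propidium iodide cell count; nearly all actives have a fitted effect of over 65% in size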;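 as to activity change, negative = inhibition: cells exposed to compound for 24 hours; plate controls were DMSO for no effect and 7.5 nM rapamycin control for full effect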
Potency is read from the fitted curve at half-maximal effect.

Structure (SMILES) | Potency | activity change, negative = inhibition [%]
CCc1ccc(NC(=O)Cn2c(=O)n(-c3ccc(OC)cc3)c(=O)c3ccc(C(=O)NCc4ccc(C)cc4)cc32)cc1 | 4.65 µM (active) | –
Cc1nn(CCCC(=O)NCc2cccc(Cl)c2)c(=O)c2c1sc1ccccc12 | – | -2.73
COc1ccc(S(=O)(=O)N(Cc2nc(-c3cccc(C)c3)no2)C2CCCCC2)cc1 | – | -16.2
COc1cc(C(=O)Nc2ccc(NC(=O)c3ccc(C(C)(C)C)cc3)cc2)cc(OC)c1OC | 10.4 µM (active) | –
CCc1ccc(S(=O)(=O)N(C(=O)Oc2ccccc2)c2ccc3oc(C)c(C(=O)OC)c3c2)cc1 | – | -70.3
CC(C)Cc1ccc(S(=O)(=O)N2CCC(c3ccncc3)CC2)cc1 | 4.65 µM (active) | –
CC(C)c1ccc(NS(=O)(=O)c2ccc3nc(-c4ccccc4)[nH]c3c2)cc1 | – | -0.821
CC(=O)C1=C(c2ccc(Cl)c(Cl)c2)N(C(C)=O)n2cnnc2S1 | 5.21 µM (active) | –
c1ccc(N2CCN(c3ncnc4[nH]ncc34)CC2)cc1 | – | 6.17
Cc1c(C(=O)OC2CCC(C)CC2)[nH]c2c1C(=O)CC(c1ccc(F)cc1)C2 (configuration not stated) | 1.04 µM (active) | –
CC[C@H](CO)Nc1nc(NCc2ccccc2)c2ncn(C(C)C)c2n1 | – | -22.4
CCCCN(C)C(=O)CSc1c2c(nc3ccc(Cl)cc13)CCCC2 | – | -13.3
Cc1ccc(NC(=O)c2nc(S(=O)(=O)Cc3cccc(C)c3)ncc2Cl)cc1 | – | -108
CC(C(=O)NCc1cccc(Br)c1)n1ncn2cccc2c1=O (configuration not stated) | – | 1.66
COc1ccc(OCC(=O)NCc2ccc3c(c2)CCN3C(=O)c2ccccc2)cc1 | 16.5 µM (active) | –
COc1ccc(Oc2nc3c(C)cccn3c(=O)c2/C=C(\C#N)c2nc3ccccc3[nH]2)cc1 | – | 11.5
CCCOCc1cc(CN2CCN(c3ccccc3OC)CC2)c(O)c2ncccc12 | – | -93.6
CCCCOc1ccc(Cn2c(=O)sc3ccccc32)cc1 | – | -17
CC(C)(C)C1CCc2c(sc(NC(=O)C3c4ccccc4Oc4ccccc43)c2C(N)=O)C1 (configuration not stated) | – | -15.3
Fc1ccc(Nc2nc3nonc3nc2Nc2cccc(C(F)(F)F)c2)cc1 | 1.85 µM (active) | –
Cc1ccccc1S(=O)Cc1ccc(C(=O)N2CCN(c3cccc(C)c3C)CC2)o1 (configuration not stated) | 6.56 µM (active) | –
Cc1ccc(C)c(N2CCN(CCCNC(=O)Nc3ccc(Cl)cc3)CC2)c1 | – | -77
